37 compounds from PubChem BioAssay (EPA / NIEHS) can be followed below.

Activity calls are given as the source filed them. The calls were made as follows: active = hit-call score of the fitted dose curve at least 0.9, where 1 is the maximum; inactive = score below 0.9.

The nature of this assay: Tanguay_ZF_120hpf_EDEM: Oregon State University Tanguay Lab 120 Hour Post-fertilization zebrafish Assay for Edema Malformation (AID 2284400). How it is done:
Tanguay_ZF_120hpf is a whole embryo, multiplexed endpoint assay using zebrafish larvae exposed for 120 hours post fertilization on a 96-well plate.Tanguay_ZF_120hpf_EDEM is one of one assay component(s) measured or calculated from the Tanguay_ZF_120hpf assay. It is designed to make measurements of zebrafish development as detected with brightfield microscopy of developing zebrafish embryos.Data from the assay component Tanguay_ZF_120hpf_EDEM was analyzed into 1 assay endpoints. This assay endpoint, Tanguay_ZF_120hpf_EDEM, was analyzed in the positive analysis fitting direction relative to DMSO as the negative control and baseline of activity. Using a type of morphology reporter, gain-of-signal activity can be used to understand changes in developmentals as they relate to the whole embryo. To generalize the intended target to other relatable targets, this assay endpoint is annotated to the zebrafish development intended target family, where the subfamily is embryonic edema.
Zebrafish husbandry: Tropical 5D wild-type adult zebrafish were housed in at an approximate density of 1000 per 100 gallon tank at the Sinnhuber Aquatic Research Laboratory, Oregon State University, Corvallis, OR. Each tank was kept at standard laboratory conditions of 28C on a 14-h light/10-h dark photoperiod in fish water consisting of reverse osmosis water supplemented with a commercially available salt (Instant Ocean). Spawning funnels were placed into the tanks the night prior, and embryos were collected and staged. To increase bioavailability, the chorion was enzymatically removed using pronase (63.6mg/ml, >/= 3.5U/mg, Sigma-Aldrich: P5147) at 4 hours post fertilization (hpf) using a custom automated dechorionator.Chemical exposures: Six hpf dechorionated embryos were placed 1 embryo per well in a 96-well plate prefilled with 90 ul of EM using automated embryo placement systems (AEPS). Ten microliters of each row of dilution plate 2 was added to 2 exposure plates. The final DMSO concentration used was 0.64% (vol/vol). Thirty-two embryos were also exposed to 5uM trimethyltin chloride (positive control). Plates were sealed to prevent evaporation and foil covered to reduce light exposure and kept in a 28C incubator. Embryos were statically exposed until 120 hpf. At 24 hpf, embryos were assessed for photomotor response using a custom photomotor response analysis tool (PRAT) and for developmental toxicity endpoints (MO24: mortality at 24 hpf, DP: developmental progression, SM: spontaneous movement, and NC: notochord distortion). At 120 hpf, locomotor activity was measured using Viewpoint Zebralab and assessed for 13 endpoints. Zebrafish acquisition and analysis program (ZAAP), a custom program designed to inventory, acquire, and manage zebrafish data, was used to collect developmental endpoints as either present or absent (i.e., binary responses were recorded). If mortality occurred for an embryo (at either 24 or 120 hpf), the non-mortality endpoints were not measured.
Turning to `NC(=O)C(F)(F)C(F)(F)C(F)(F)C(F)F`, the call was inactive.

In the case of `OCC(F)(F)C(F)(F)C(F)(F)C(F)(F)C(F)(F)C(F)(F)C(F)(F)C(F)(F)CO`, the outcome was inactive.

As for `C[Si](Cl)(Cl)CCC(F)(F)C(F)(F)C(F)(F)C(F)(F)C(F)(F)C(F)(F)F`, the outcome was inactive.

Broadly, the AC50 is the concentration at which the activity in the assay is half-maximal. As to `C=CC(=O)OCC(F)(F)C(F)(F)C(F)(F)COC(=O)C=C`, the AC50 is 20.9 µM (active).

On to `COC(F)(C(F)F)C(F)(F)F` (configuration not stated), for which the compound was classed as inactive.

`CCOC(=O)CC(=O)C(F)(F)C(F)(F)F`: the outcome was inactive.

Turning to `OCCCC(F)(F)C(F)(F)C(F)(F)C(F)(F)C(F)(F)C(F)(F)C(F)(F)C(F)(F)F`, the compound was called inactive.

Turning to `OCCCCC(F)(F)C(F)(F)C(F)(F)C(F)(F)F`, the call was inactive.

Take `OCC(O)CC(F)(F)C(F)(F)C(F)(F)C(F)(F)C(F)(F)C(F)(F)C(F)(F)C(F)(F)F` (configuration not stated): the concentration at half-maximal activity (AC50) was 5.23 µM (active).

`O=C(O)C(F)(F)C(F)(F)C(F)(F)C(=O)O`: the compound was classed as inactive.

Consider `OCC(O)CC(F)(F)C(F)(F)C(F)(F)C(F)(F)F` (configuration not stated), for which the outcome was inactive.

With `FC(F)(F)C(F)(F)C(F)(F)C(F)(F)C(F)(F)C(F)(F)CC[Si](Cl)(Cl)Cl`, the compound was classed as inactive.

As to `C=CC(=O)OCCC(F)(F)C(F)(F)C(F)(F)C(F)(F)F`, the call was inactive.

As for `O=S(=O)(Cl)C(F)(F)C(F)(F)C(F)(F)C(F)(F)C(F)(F)C(F)(F)C(F)(F)C(F)(F)F`, the compound was called inactive.

As to `O=C(O)C(F)(F)C(F)(F)C(F)(F)OC(F)(C(F)(F)F)C(F)(F)F`, the call was inactive.

In the case of `O=C(O)C(F)(F)C(F)(F)C(F)(F)OC(F)(F)F`, the outcome was inactive.

For `OCC(F)(F)C(F)(F)C(F)(F)CO`, the compound was classed as inactive.

For the compound `OCC(F)(F)C(F)(F)C(F)(F)C(F)(F)C(F)(F)C(F)(F)CO`, the compound was called inactive.

In the case of `CCN(CCO)S(=O)(=O)C(F)(F)C(F)(F)C(F)(F)C(F)(F)C(F)(F)C(F)(F)C(F)(F)C(F)(F)F`, the result was inactive.

Take `CNS(=O)(=O)C(F)(F)C(F)(F)C(F)(F)C(F)(F)C(F)(F)C(F)(F)C(F)(F)C(F)(F)F`: the AC50 was 47.8 µM (active).

Regarding `NS(=O)(=O)C(F)(F)C(F)(F)C(F)(F)C(F)(F)C(F)(F)C(F)(F)F`, the outcome was inactive.

On to `O=C(F)C1(F)C(F)(F)C(F)(F)C(F)(F)C(F)(F)C1(F)F`, for which the outcome was inactive.

Turning to `CN(C(=O)C(F)(F)C(F)(F)C(F)(F)F)[Si](C)(C)C`, the call was inactive.

Regarding `NC(O)(C(F)(F)F)C(F)(F)F`, the result was inactive.

For the compound `O=C(O)CCC(F)(F)C(F)(F)C(F)(F)C(F)(F)C(F)(F)C(F)(F)C(F)(F)F`, the result was inactive.

Take `OC(O)C(F)(F)C(F)(F)F`: the call was inactive.

Consider `C=CC(=O)OCC(F)(F)C(F)(F)C(F)(F)C(F)(F)C(F)(F)C(F)(F)C(F)(F)C(F)F`, for which the result was inactive.

On to `O=S(=O)(O)CCC(F)(F)C(F)(F)C(F)(F)C(F)(F)C(F)(F)C(F)(F)C(F)(F)C(F)(F)F`, for which the compound was called inactive.

With `O=S(=O)(O)CCC(F)(F)C(F)(F)C(F)(F)C(F)(F)F`, the compound was classed as inactive.

As to `NC(=O)C(F)(F)C(F)(F)C(F)(F)F`, the call was inactive.

As to `FC(F)(F)C(F)(F)C(F)(F)CC1CO1` (configuration not stated), the compound was classed as inactive.

For `FC(F)(F)C(F)(F)C(F)(F)C(F)(F)C(F)(F)C(F)(F)C(F)(F)CCI`, the call was inactive.

Take `CO[Si](C)(CCC(F)(F)C(F)(F)C(F)(F)C(F)(F)C(F)(F)C(F)(F)F)OC`: the result was inactive.

Take `O=C(O)CCC(F)(F)C(F)(F)C(F)(F)F`: the outcome was inactive.

For the compound `O=S(=O)(OCC(F)(F)F)C(F)(F)C(F)(F)C(F)(F)C(F)(F)F`, the compound was called inactive.

As to `NC(=O)C(F)(F)C(F)(F)C(F)(F)C(F)(F)C(N)=O`, the call was inactive.

Regarding `NC(=O)C(F)(F)C(F)(F)C(F)(F)C(F)(F)C(F)(F)C(F)(F)C(F)(F)F`, the result was inactive.
